Assay [1] addresses Arylsulfatase A (Homo sapiens) (UniProt P15289). Kind of assay: qHTS screen for enhancers of Arylsulfatase A (ASA1): LOPAC Validation Assay (AID 720538). In outline: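 First, ASA-I179S fibroblasts from an MLD patient adhered for 6 hrs. Next, compounds were added for 48h. Then pNCS substrate (0.5mM final) with lysis buffer reacted 14h at room temperature before NaOH stop and fluorescence measurement.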

A short description of assay [2]: qHTS for compounds that reverse cellular toxicity of Amyloid beta (A-beta) peptide in yeast: LOPAC Validation Assay (AID 720559). In outline: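 Activity is expressed relative to DMSO and an equimolar ferric chloride/clioquinol mix. Compounds were pinned into medium with A-beta-expressing yeast, grown 48 hr at 30 C, then read by absorbance at 600 nm.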
(In general: qHTS replaces the single test concentration by a dilution series.)

Assay [3] in a line: qHTS for Activators of Parkin Expression: LOPAC Validation Assay (NLuc Reporter) (AID 720572). The method, boiled down: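 Compound effects on Parkin promoter activity were measured as NanoLuc luminescence after 24 h at 37 C. The neuronal reporter line also carried FLuc, which was read first. LOPAC compounds were tested at 7 concentrations, with normalization to DMSO (0%) and positive control (100%).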

Assay [4] in a line: qHTS assay for small molecule disruptors of the mitochondrial membrane potential - 5 hr assay (AID 651755; calls by dose curve; also: potency is read from the fitted curve at half-maximal effect; nearly all actives have a fitted effect of over 40% in size). The method, boiled down: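 Membrane-potential dye readout: red aggregate (540 ex/590 em) versus green monomer (490 ex/535 em) fluorescence after 30 min dye loading, following 5 hr compound exposure at 37C of overnight-plated HepG2 cells.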
Assay [5] deals with Peroxisome proliferator-activated receptor alpha (Homo sapiens) (UniProt Q07869). Kind of assay: qHTS assay for small molecule agonists of the peroxisome proliferator-activated receptor alpha (PPARalpha) signaling pathway (AID 651778). The note with it: PathHunter PPARalpha complementation, chemiluminescence, 6 h; active compounds read high. The method, boiled down: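 Chemiluminescence from complemented enzyme reported PPARalpha activation in cells after 6 hr of compound treatment at 37 C. The detection reagent was incubated for 60 min at room temperature, and compounds were scored as agonists.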

Assay [6] is described as follows: qHTS assay for environmental chemicals that activate the Aryl hydrocarbon Receptor (AhR) signaling pathway (AID 651777). Also: nearly all actives have a fitted effect of over 15% in size. The note with it: 1A2-DRE human hepatoma cells, luciferase, 24 h; activation: active compounds read high. In outline: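 Luminescence (One-Glo, 30 min, room temperature) reports AhR-driven luciferase in stably transfected human hepatoma cells bearing DRE and CYP1A2 promoter. Cells (1,200/well) were treated with compound for 24 hr at 37 C in qHTS format.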

Molecules are shown by their SMILES. Values without a mark were called inactive. Inconclusive results are not listed. A call without a number means that no potency is given here. Activity calls are given as the source filed them. Unless noted, calls follow the shape of the dose curve; as a rule, active = well fitted curve in the direction sought with a large enough effect; inconclusive = small, poorly fitted or top-dose-only effect, or another doubt; inactive = no such curve, though single readings can be large; an effect the other way counts as inactive or inconclusive.

Peroxisome proliferator-activated receptor alpha (Homo sapiens), sequence (Q07869 whole entry, looked up): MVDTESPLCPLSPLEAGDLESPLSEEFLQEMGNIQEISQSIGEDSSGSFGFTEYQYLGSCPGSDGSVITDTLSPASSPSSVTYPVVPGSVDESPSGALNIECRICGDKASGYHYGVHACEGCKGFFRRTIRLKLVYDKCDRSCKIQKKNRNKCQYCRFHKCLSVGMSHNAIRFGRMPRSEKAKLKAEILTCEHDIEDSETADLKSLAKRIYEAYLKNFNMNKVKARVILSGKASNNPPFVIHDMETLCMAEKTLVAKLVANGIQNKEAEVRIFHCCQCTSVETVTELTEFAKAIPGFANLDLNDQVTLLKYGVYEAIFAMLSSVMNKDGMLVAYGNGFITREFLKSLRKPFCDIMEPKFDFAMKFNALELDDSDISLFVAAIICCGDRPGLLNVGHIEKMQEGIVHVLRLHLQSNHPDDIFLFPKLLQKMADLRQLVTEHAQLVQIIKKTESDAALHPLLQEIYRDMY
Arylsulfatase A (Homo sapiens), sequence (P15289 whole entry, looked up): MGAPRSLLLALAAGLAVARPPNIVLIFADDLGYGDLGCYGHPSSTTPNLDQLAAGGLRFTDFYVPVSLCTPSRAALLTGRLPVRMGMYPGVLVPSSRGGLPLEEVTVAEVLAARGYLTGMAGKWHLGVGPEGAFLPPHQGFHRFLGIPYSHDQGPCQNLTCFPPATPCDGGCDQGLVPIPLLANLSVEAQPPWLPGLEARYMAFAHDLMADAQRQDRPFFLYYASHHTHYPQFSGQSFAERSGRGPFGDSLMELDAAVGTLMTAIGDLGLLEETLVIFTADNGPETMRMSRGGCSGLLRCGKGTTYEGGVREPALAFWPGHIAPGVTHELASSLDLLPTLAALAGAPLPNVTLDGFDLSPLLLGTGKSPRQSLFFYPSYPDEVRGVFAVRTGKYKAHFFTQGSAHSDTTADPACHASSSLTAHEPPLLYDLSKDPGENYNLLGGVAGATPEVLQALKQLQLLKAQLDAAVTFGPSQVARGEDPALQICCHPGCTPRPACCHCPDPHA

Turning to `Ic1ccccc1CNC1C2CCN(CC2)C1C(c1ccccc1)c1ccccc1` (centres undefined), the Potency result in assay [1] and in assay [3] was “inactive” in each case. Also, the outcome in assay [2] was inactive.
As to `CC(C)Nc1ccc(Nc2ccccc2)cc1`, the Potency in assay [4] was 59.6 µM (active). In addition, the max response in assay [5] is -3.2%.
As for `C=CCN1C[C@@H](C)N([C@H](c2ccc(C(=O)N(CC)CC)cc2)c2cccc(OC)c2)C[C@@H]1C`, the Potency result in assay [1] and in assay [3] was “inactive” throughout. The molecule was classed as inactive in assay [2].
Turning to `C[C@H](Cc1ccc2c(c1)OC(C(=O)O)(C(=O)O)O2)NC[C@H](O)c1cccc(Cl)c1`, the Potency entry in assay [1] and in assay [3] was “inactive” throughout. The result in assay [2] was inactive.
Turning to `C[CH2][Hg][S]c1ccccc1C(=O)O`, the activation in assay [6] is -11.2%. Also, the max response in assay [5] is -9.74%.
With `CCN1C[C@@]2(COC)C3[C@@H](OC)C4[C@@H]1C3([C@@H]1C[C@]3(O)[C@H](OC(=O)c5ccccc5)[C@@H]1[C@]4(OC(C)=O)[C@@H](O)[C@@H]3OC)[C@H](OC)C[C@H]2O`, the Potency result in assay [1] and in assay [3] was “inactive” each time. For the same molecule, the call in assay [2] was inactive.
`NC(C(=O)O)c1cc(=O)[nH]o1` (centres undefined): the Potency entry in assay [1] and in assay [3] was “inactive” throughout. In addition, in assay [2], the result was inactive.
In the case of `COc1ccc2[nH]cc(CCN)c2c1`, the Potency result in assay [1] and in assay [3] was “inactive” in each case. Also, in assay [2], the molecule was called inactive.
Turning to `CCCSP(=O)(OCC)SCCC`, in assay [6], the activation is -2.38%. In addition, the max response in assay [5] is 0.388%.
As to `O=C(NCNC(=O)NC1C(=O)NC(=O)N1CO)NC1C(=O)NC(=O)N1CO` (centres undefined), the max response in assay [5] is -1.19%.
With `CN1CC[C@@]2(C)c3cc(OC(=O)Nc4ccccc4)ccc3N(C)[C@@H]12`, the Potency entry in assay [1] and in assay [3] was “inactive” each time. Besides, in assay [2], the result was inactive.
In the case of `NCCCP(=O)(O)O`, the Potency entry in assay [1] and in assay [3] was “inactive” each time. In addition, the molecule was classed as inactive in assay [2].
`CC(C)NP(=O)(NC(C)C)OP(=O)(NC(C)C)NC(C)C`: the Potency entry in assay [1] and in assay [3] was “inactive” in each case. Moreover, the molecule was called inactive in assay [2].

The record behind these values is PubChem BioAssay (NCATS).
